MEP2 TOR yeast: modulators of TOR pathway MEP2-GFP in S. cerevisiae | S. cerevisiae MEP2-GFP strain, flow cytometry GFP, 3 h; 100% = DMSO control level | GFP response vs DMSO, % at 10 µM | hit rate 0.51% among 330,000 | AID 2016;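 active = GFP response versus DMSO above a set limit, roughly screen mean plus 3 SD, cut at about 180% in these data; inconclusive = fewer than 70 cells counted for a yeast strain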;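 note: median GFP fluorescence of the barcode-gated MEP2-GFP cells per well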
LAP4-GFP MLPCN: alters LAP4-GFP fluorescence in TOR pathway yeast screen | S. cerevisiae LAP4-GFP multiplex, flow cytometry GFP, 3 h; median GFP as percent of DMSO wells | GFP response vs DMSO, % at 10 µM | hit rate 0.34% among 320,000;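 active = GFP response vs DMSO above a set limit, about the screen mean plus 3 SD, cut at about 150% in these data; inconclusive = under 70 cell events counted for the yeast strain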
RPL19A-GFP yeast: yeast TOR pathway RPL19A-GFP modulation. S. cerevisiae RPL19A-GFP strain, flow cytometry, 3 h; hits give low values. percent response vs DMSO, % at 10 µM. hit rate 0.3% among 330,000. AID 2025;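 active = percent response vs DMSO below 50%; inconclusive = fewer than 70 events counted for the yeast strain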;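 note: median channel GFP fluorescence of the barcoded RPL19A-GFP strain; ratio of sample median GFP to plate DMSO average so 100% = DMSO; lower means less RPL19A-GFP as with rapamycin TOR inhibition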
CIT2-GFP yeast: alters CIT2-GFP fluorescence in TOR pathway yeast screen | AID 2029 | S. cerevisiae CIT2-GFP strain, flow cytometry, 3 h; 100 means same as DMSO wells | hit rate 0.065% among 320,000 | GFP response vs DMSO, % at 10 µM;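 active = GFP response relative to DMSO above a set limit, near the screen mean plus 3 SD, cut at about 150% in these data; inconclusive = Fewer than 70 cells measured for a yeast strain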;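 note: ratio of well median GFP fluorescence to mean of DMSO wells on the plate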
AGP1-GFP MLPCN: yeast TOR pathway AGP1-GFP modulation | S. cerevisiae AGP1-GFP multiplex flow cytometry, 3 h; GFP as percent of DMSO wells | GFP response vs DMSO, % at 10 µM | hit rate 0.02% among 320,000 | AID 2066;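 active = GFP response relative to DMSO above a set limit, near screen average plus 3 SD, cut at about 150% in these data; inconclusive = fewer than 70 cells counted for the yeast strain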;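 note: median GFP channel fluorescence of the gated AGP1 strain per well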
* hit, by the source's call; u = inconclusive; x = no result given; + = active, no number; [ ] = remark or other dose. Only some compounds are listed: those with a hit (about 0.93% of all), similar ones and a draw of the others.

SMILES	MEP2 TOR yeast	LAP4-GFP MLPCN	RPL19A-GFP yeast	CIT2-GFP yeast	AGP1-GFP MLPCN
N=c1c(C(=O)NC2CCCCC2)cc2c(=O)n3ccccc3nc2n1Cc1ccco1	243*[may fluoresce violet]	79	56	u	u
C=CCNC(=S)N/N=C(\C)c1cccc(OC)c1	217*	123	106	100	94
COc1ncnc2c1oc1nc(C(C)C)c3c(c12)CC(C)(C)OC3	531*[may fluoresce violet]	89	44*[may fluoresce violet]	x	28
O=C(CSc1nnc(-c2ccccc2)o1)c1ccc2c(c1)OCCO2	297*[may fluoresce violet]	83	x	u	u
Cc1c(NC(=O)Nc2ccc3c(c2)OCO3)c(=O)n(-c2ccccc2)n1C	225*	260*	93	112	161*
CC(C)(C)c1ccc(C(=O)NCCC(=O)N2CCC3(CC2)NCCc2[nH]cnc23)cc1	189*[may fluoresce violet]	81	17*[may fluoresce violet]	u	u
NC(=O)NCc1cccnc1	99	100	99	106	108
CCOc1ccc(S(=O)(=O)NCC2CCCO2)c2ccccc12 (stereo unspecified)	107	77	47*[may fluoresce violet]	u	16
O=S(=O)(c1cccs1)N1CCC2(CC1)OCCO2	113	85	107	x	94
CC(=O)Oc1ccc(N2C(=O)C3C(C2=O)C2(C)C=CC3(C)O2)cc1 (stereo unspecified)	87	262*	84	x	82
COc1cc(C(=O)NCCCOC(C)C)ccc1OC1CCN(C(C)=O)CC1	100	97	101	97	105
O=c1oc2ccccc2c2c1C(c1ccc(Cl)cc1)Nc1ccc3ccccc3c1-2 (stereo unspecified)	159	91	39*[may fluoresce violet]	u	71
O=C(N/N=C/c1c(O)ccc2ccccc12)c1ccc(Br)o1	98	96	104	105	98
Nc1ccc2nc(-c3cccc(-c4nc5ccc(N)cc5[nH]4)n3)[nH]c2c1	+[may fluoresce violet]	102	86	u	35
C/C(=N\NC(=O)c1nnn(-c2nonc2N)c1CN1CCC(C)CC1)c1cccc(Br)c1	92	85	96	98	99
CCN(CC)Cc1c(O)ccc2c(=O)c(-c3ccc4c(c3)OCCO4)coc12	182*[may fluoresce violet]	86	38*[may fluoresce violet]	u	x
CC(=O)Nc1sc2c(c1C(c1ccncc1)N1CCOCC1)CCCC2 (stereo unspecified)	98	104	98	99	105
COc1ccc(NC(=O)CN(C)C(=O)c2cccc(S(=O)(=O)N3CCN(C)CC3)c2)cc1	99	99	96	88	94
O=C(ONC1=NCCCCC1)c1c(F)cccc1F	96	115	100	113	74
O=S(=O)(c1cccc(Br)c1)N1CCN(c2ccnc3cc(Cl)ccc23)CC1	113	110	95	174*[may fluoresce green]	123
Cc1ccc2nc(N3C(=O)C(O)=C(C(=O)c4cc5ccccc5o4)C3c3cccs3)sc2c1 (stereo unspecified)	192*	104	75	93	25
OC1(c2ccc(F)cc2)CCN(Cc2cccnc2)CC1	111	98	101	97	99
C=CCn1c(SCC(=O)NC(=O)NCC(C)C)nnc1C1CCCCC1	527*[may fluoresce violet]	84	53	x	22
COCCN1C(=O)c2ccccc2C(C(=O)NCCN(C)C)C1c1ccc(F)cc1 (stereo unspecified)	464*[may fluoresce violet]	85	52	u	42
O=C1c2ccccc2CCc2ccc(Br)cc21	89	98	96	97	98
SMILES	MEP2 TOR yeast	LAP4-GFP MLPCN	RPL19A-GFP yeast	CIT2-GFP yeast	AGP1-GFP MLPCN
Cc1cccc(NS(=O)(=O)c2ccc(-n3cccn3)cc2)c1C	130	76	22*[may fluoresce violet]	u	u
Cc1nc2ccc(Br)cn2c1C(=O)N/N=C\c1ccccc1Cl	248*	135	86	124	126
CC(=O)Nc1ccc(S(=O)(=O)N2CCC(C(=O)NCCC(=O)NCc3ccncc3)CC2)cc1	111	116	107	106	112
C[C@]12C=CC(=O)C=C1CCC1C2CC[C@@]2(C)C1CCC21OCCO1 (stereo partly specified)	91	89	98	105	94
O=C(Nc1ccc2c(c1)OCO2)C1CCN(S(=O)(=O)c2ccc3c(c2)OCCO3)CC1	98	98	100	105	108
Cc1onc(-c2ccccc2Cl)c1C(=O)Nc1cccc2cccnc12	355*[may fluoresce violet]	108	16*[may fluoresce violet]	u	u

Source: PubChem BioAssay
